Screening data as filed in PubChem.
An excerpt weighted towards active compounds, which were near 11% of everything screened.
HEK cytotox – Cytotoxic Profiling in HEK 293 Cell Line of Diverse Libraries Using Quantitative High-Throughput Screening. Potency, µM (titrated, usually from 115 µM), usual class: inhibitors. AID 1345083, 2018. actives 6.6% (n = 94,000). HEK 293 viability, ATP luminescence (CellTiter-Glo), 48-72 h; further: nearly all actives have a fitted effect of over 60% in size
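Pintool-delivered compounds were incubated with HEK 293 cells (250 cells/well) at 37 degree Celsius for 48 or 72 hr. ATP-dependent luminescence (CellTiter-Glo) then reported remaining viable cells.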
NPR1 antag – Natriuretic polypeptide receptor (hNpr1) antagonism - Primary qHTS | Atrial natriuretic peptide receptor 1 (Homo sapiens), P16066 | HEK293 hNpr1 GloSensor cGMP, ANP-stimulated luminescence | Potency, µM (titrated, usually from 46.3 µM), actives largely listed as inhibitors | actives 1.6% (n = 76,000); calls by dose curve; further: nearly all actives have a fitted effect of over 60% in size
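HEK293 cells stably expressing human Npr1 and cGMP GloSensor pGS-40F, loaded 2 h with 2% GloSensor reagent, given compound 30 min at room temperature. Luminescence read before and 20 min after 0.1 nM hNppA.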
Luciferase inh – Firefly luciferase inhibition profiling of diverse chemical library using quantitative high-throughput screening; actives 2.5% (n = 76,000); AID 1347043, 2019; Luciferin 4-monooxygenase (Photinus pyralis), P08659; purified P. pyralis luciferase, luminescence, biochemical; Potency, µM (highest dose often 115 µM), usual class: inhibitors; further: nearly all actives have a fitted effect of over 65% in size
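Luminescence read by CCD imaging after purified firefly luciferase (10nM final) was added to substrate buffer holding 10uM D-luciferin and 10uM ATP, pH 7.5, pre-dosed with compound.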
NIH3T3 tox – Cytotoxic Profiling in NIH 3T3 Cell Line of Diverse Libraries Using Quantitative High-Throughput Screening. NIH 3T3 viability, CellTiter-Glo ATP luminescence, 48-72 h. Potency, µM (highest dose often 96.7 µM), actives largely listed as inhibitors. actives 4.3% (n = 94,000). AID 1345082, 2018; further: nearly all actives have a fitted effect of over 55% in size
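Mouse fibroblast NIH 3T3 cells, 400 per well, received compound via pintool and were incubated for 48 or 72 hr prior to CellTiter-Glo ATP luminescence measurement.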
Hits are given with their value; i = inactive; ? = inconclusive; nt = no result given. Unless noted, the call rests on the fitted dose curve; in most records, active means well fitted curve in the direction sought with a large enough effect; inconclusive means small, poorly fitted or top-dose-only effect, or another doubt; inactive means no such curve, though single readings can be large; an effect the other way counts as inactive or inconclusive.

SMILES	HEK cytotox	NPR1 antag	Luciferase inh	NIH3T3 tox
Fc1ccc(C2Cn3cnc(-c4nc(-c5ccc6c(c5)OCO6)no4)c3CO2)cc1 (stereo not drawn)	?	i	?	25.1µM
COc1ccc(-c2cn3c(n2)CO[C@@H](CNCc2ccccc2OC)C3)cc1	?	i	?	?
CCC(c1cccs1)N1C(=O)[C@H]2CN(S(=O)(=O)c3cccc(F)c3)C[C@H]2C1=O (stereo partly drawn)	i	i	i	i
Cc1ccc(CN(C)Cc2ccccc2C(F)(F)F)cc1	i	i	i	i
O=C(NC1CCN(c2nccc(Nc3ccccc3F)n2)CC1)c1cccc(Cl)c1	?	nt	nt	31.6µM
O[C@@H]1CN(Cc2ccc(-n3cccn3)cc2)CC[C@H]1c1ccc(F)cc1	40µM	?	i	i
CC(C)N[C@H]1C[C@@H](Cc2cc(-c3ccccc3)on2)C1(C)C	63µM	i	?	63µM
COc1ccccc1-c1cc2c(ccn2C)c(C(=O)NCCN2CCNC2=O)n1	i	i	i	100µM
Cc1cc(CN(C)Cc2cn(-c3cccc(F)c3)nc2-c2ccc(C)o2)n[nH]1	45µM	i	?	?
O=C(c1ccc2ccccc2n1)N1CCN(C(=O)N2CC3CC(C2)[C@H]2CCCC(=O)N2C3)CC1 (stereo partly drawn)	i	i	i	i
COc1ccc(-c2cn3c(n2)N(C(=O)Cc2cccs2)CCC3)cc1	?	i	i	?
CCS(=O)(=O)N1CCCCCCNC(=O)[C@@H]2C[C@@H](C(=O)NCCc3c[nH]c4ccccc34)C[C@@H]21	35.5µM	i	i	i
O=C(NC1CCCCC1)C1CCN(C(=O)c2ncn3c2COC(c2ccc(Cl)cc2)C3)CC1 (stereo not drawn)	i	i	?	i
CC(C)(C)CC(=O)N[C@H]1CC(C)(C)[C@@H]2C[C@@](C)(O)CC[C@]12CCC(=O)NCCc1c[nH]c2ccccc12	i	i	i	?
O=C(CCc1c[nH]c2ccccc12)NC1CCCc2c1[nH]c1ccc(F)cc21 (stereo not drawn)	?	i	i	40µM
COCCNC(=O)[C@H]1C[C@H](Oc2ccccc2)CN1S(=O)(=O)Cc1ccccc1	i	i	i	i
O=C(c1ccc(F)cc1)N1CCCN(c2nc3ncccc3o2)CC1	i	i	i	i
Cc1ccc(C)c(NC(=O)Cn2c(N3CCC(C)CC3)nc(C)cc2=O)c1	28.2µM	i	i	?
COc1ccc(C(=O)N[C@@H]2C=C[C@@H](c3c(C)nn(-c4ccc(C(F)(F)F)cc4)c3C)C2)cc1	?	i	i	?
COc1ccccc1Oc1ncccc1CNC(=O)c1cccnc1C	i	i	i	i
CCN1c2cc(C(=O)NCc3cccc(C)c3)ccc2C(=O)N2CCCCCC21 (stereo not drawn)	?	i	i	?
NC(=O)c1cccc(CN2CCC3(Cc4ccccc4N(C(=O)C4CCCC4)C3)C2)c1 (stereo not drawn)	79µM	nt	nt	i
Cc1ccccc1C(=O)N1CCN(c2nc3ncccc3o2)CC1	i	i	i	i
COc1cc2ncnc(N3CC4CCC(C3)N4CC(F)(F)F)c2cc1OC	i	nt	nt	?
Cc1ccc(-c2ncc(C(=O)NCCN(C)C3CCCCC3)c(-c3ccncc3)n2)cc1	20µM	i	i	25.1µM
SMILES	HEK cytotox	NPR1 antag	Luciferase inh	NIH3T3 tox
CN1CCC2(C1)CN(Cc1ccccc1)c1ccc(C(=O)NC3CCC3)cc12 (stereo not drawn)	?	i	i	79.4µM
O=c1n(-c2ccncc2)nc2n1CCN(Cc1cccc3ccccc13)C2	44.7µM	?	i	?
CN(c1ccccc1)c1cc(=O)c2ccnc(-c3cncnc3)c2o1	i	i	i	79µM
CC(=O)NC1(C)CCN(Cc2cccc(Nc3cccc(Cl)c3)c2)C1 (stereo not drawn)	70.8µM	?	?	44.7µM
CC(C)C[C@@H]1N[C@H](C(=O)NCc2ccc(C(F)(F)F)cc2)Cc2c[nH]c3cccc1c23	32µM	i	i	28µM
Cc1ccc(C2Cn3nnc(C(=O)N4CCC(C(=O)NCc5cc(F)cc(F)c5)CC4)c3CO2)cc1 (stereo not drawn)	i	i	16µM	i
COc1ccc(Cn2c3c(c(=O)n2Cc2ccccc2)CCN(C(=O)c2cocn2)C3)cc1	i	i	i	25µM
O=c1n(-c2ccc([N+](=O)[O-])cc2)nc2n1CCN(Cc1ccc(C(F)(F)F)cc1)C2	35.5µM	14.1µM	i	?
Cc1ccc(C2Cn3nnc(C(=O)N4CCC(C(=O)NCCCc5ccccc5)CC4)c3CO2)cc1 (stereo not drawn)	i	i	?	i
CN(Cc1ccc(F)cc1)C(=O)Cc1ccccn1	i	i	i	i
COc1ccc(-c2cc(C(=O)NC3CCC3)c3cnn(C)c3n2)cc1	i	nt	nt	i
